Screening results as filed in PubChem BioAssay.
PREPL inhibitor: inhibitors of human prolyl oligopeptidase-like enzyme PREPL. recombinant PREPL, fluorescence polarization activity-based probe. 320,000 compounds, 0.68% hits. inhibition, % at 5.96 µM. Q4J6C6; in the data active = inhibition above about 43%
GRK2 inh: inhibitors of human GRK2 displacing RNA aptamer | bead flow cytometry, FAM-aptamer displacement from GRK2 | inhibition of aptamer binding, % at 10 µM | 330,000 compounds, 0.59% hits | AID 488847;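 active = inhibition of aptamer binding above 40%, roughly 3 SD of noise, on plates passing a quality check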;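 note: median bead fluorescence of bound FAM aptamer so fluorescent compounds give negative values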
DSG3 Ab inh: blocks pemphigus antibody binding to human desmoglein-3. 310,000 compounds, 0.48% hits. binding (percent of control), % at 10 µM. DSG3-coupled beads, scFv-anti-DSG3-GFP binding, flow cytometry; stronger effect = lower value. P32926. AID 588358;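 active = binding more than 3 SD below its plate's average and above zero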
GASC-1 inh: human JMJD2C demethylase inhibition; 330,000 compounds, 0.069% hits; GST-JMJD2C(1-420) H3K9me3 demethylation, DELFIA europium; Q9H3R0; inhibition, % at 2.35 µM;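 active = more than half of a compound's replicate wells show inhibition beyond 50%, single wells judged on their own value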;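 note: signal counts dimethyl H3K9 product captured on neutravidin plate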
Target sequence (Q9H3R0 1-420 limits assumed): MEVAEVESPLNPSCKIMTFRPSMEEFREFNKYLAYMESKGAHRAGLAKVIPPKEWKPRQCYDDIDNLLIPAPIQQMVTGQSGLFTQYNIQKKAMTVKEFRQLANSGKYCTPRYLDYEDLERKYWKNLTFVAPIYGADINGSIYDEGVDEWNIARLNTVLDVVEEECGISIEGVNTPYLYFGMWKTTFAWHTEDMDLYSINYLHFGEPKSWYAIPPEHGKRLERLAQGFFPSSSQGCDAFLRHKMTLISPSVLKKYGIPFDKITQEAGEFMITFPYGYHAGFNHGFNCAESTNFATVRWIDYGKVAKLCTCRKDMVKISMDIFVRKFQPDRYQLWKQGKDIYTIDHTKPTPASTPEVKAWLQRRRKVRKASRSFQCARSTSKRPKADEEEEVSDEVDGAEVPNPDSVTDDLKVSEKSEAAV
VLA-4 inh: inhibition in a human VLA-4 binding assay. P13612. AID 2557. 330,000 compounds, 0.2% hits. inhibition, % (about 7 µM as worked out from the volumes in the protocol). VLA-4 expressing cells, ligand binding flow cytometry; in the data active = inhibition above about 50%
Of the large screens only hits and unclear results are named; the others gave an inactive call; ! = a repeat was not active. Rows were chosen to be rich in hits. Some 1.6% of all compounds tested hit in one or more screens of this group.

O=C(Cc1cccs1)Nc1ccccc1	none (no result: PREPL inhibitor)
CCCn1c(N2CCN(S(=O)(=O)Cc3ccccc3)CC2)nc2ccccc21	DSG3 Ab inh 56
C[C@@H](NC(=O)Cn1cnc2c(OCc3ccccc3)ncnc21)c1cccc2ccccc12	GASC-1 inh 58.7
COc1ccc2nc(NC(=O)CSc3nnnn3C)sc2c1	DSG3 Ab inh -8.1
COc1ccc(CCNC(=S)N2CCC(C(=O)c3ccc(F)cc3)CC2)cc1OC	none (no result: GASC-1 inh)
Cc1cc2ncn(-c3ncnc4sc5c(c34)CCC(C)C5)c2cc1C (stereo not drawn)	none
COc1cc(C(C(=O)NC2CCCCC2)N(Cc2cccs2)C(=O)Cc2c[nH]c3ccccc23)cc(OC)c1OC (stereo not drawn)	GASC-1 inh 52
O=C(CSc1nccc(-c2ccc(Br)cc2)n1)NCCc1ccccc1	DSG3 Ab inh 69.0
COc1ccc(S(=O)(=O)N2CCCCCC2)cc1C(=O)N(C)CC(=O)Nc1ccccc1Br	none
O=C(NCCCc1ccccc1)c1cc(COc2ccc(F)cc2Cl)on1	DSG3 Ab inh 35
Cc1cc(NC(=O)Cc2ccccc2)ccc1NC(=O)c1cccs1	none
Cc1nc2nc(-c3ccco3)[nH]n2c(=O)c1C	DSG3 Ab inh 65
COc1ccc(C(=O)C2CCN(C(=S)NCCc3ccc(OC)c(OC)c3)CC2)cc1	DSG3 Ab inh -9.4
COc1ccnc(N2CCN(c3cccc(C(F)(F)F)c3)CC2)c1C#N	DSG3 Ab inh 79
O=C(Cn1nc(-c2ccc(Cl)cc2)ccc1=O)NCC1COCCO1 (stereo not drawn)	GASC-1 inh 71.4
COc1cc(/C=N/NC(=S)NCC2CCCO2)cc(OC)c1OC (stereo not drawn)	DSG3 Ab inh 84
Cc1nc(NS(=O)(=O)c2ccccc2)sc1NC(=O)Nc1ccccc1	DSG3 Ab inh 28
CCOC(=O)c1ccc2ncc(C(=O)OCC)c(NCc3ccco3)c2c1	DSG3 Ab inh 46.6
Cc1ccc(N=Cc2sccc2C)cc1C	none
COc1ccc(CCNC(=O)C(=O)NCC2OCCN2S(=O)(=O)c2cccs2)cc1 (stereo not drawn)	none
COc1cc(CNc2ccc(CNc3ncn[nH]3)cc2)cc(Cl)c1OCc1ccccc1	DSG3 Ab inh 82
CCOC(=O)CSc1nnc(-c2ccccc2NC(=O)c2ccccc2)o1	DSG3 Ab inh 69
Cn1nc(C(=O)Nc2ccc(S(=O)(=O)N3CCOCC3)cc2)c2ccccc2c1=O	DSG3 Ab inh 83.9 (no result: GRK2 inh)
COC(=O)C1=C(C)N(CCc2cc(OC)c(OC)c(OC)c2)C(=O)N[C@H]1c1cccs1	GASC-1 inh 56 (no result: DSG3 Ab inh)
Cc1ccc(C(=O)OCC(=O)c2ccc(S(=O)(=O)N3CCCCC3)cc2)o1	none
CCN(CC)c1ccc(/C=N/n2c(C)nc3ccccc3c2=O)cc1	none
CCOC(=O)c1c(-c2ccc(F)cc2)csc1NC(=O)CCN1C(=O)c2ccccc2C1=O	none
O=C(NC(CO)C(O)c1ccc([N+](=O)[O-])cc1)C(Cl)Cl (stereo not drawn)	none
Cc1cc(C(=O)Nc2ccc3ccccc3c2)c(C)o1	none
COc1ccc(S(=O)(=O)Nc2cccc3c2O[C@H](CN(C)Cc2ccc(-c4ccccc4)cc2)[C@@H](C)CN([C@H](C)CO)C3=O)cc1	none
COc1cc(/C=C/C(=O)OC(C)C(=O)NC2CCCCC2C)cc(Cl)c1OC (stereo not drawn)	none
Cc1ccc(C)n1Cc1ccc(C(=O)O)cc1	GRK2 inh 88.0, DSG3 Ab inh 67.8 (no result: GASC-1 inh)
O=C(CN1N=C(c2ccc(Cl)cc2)CCC1=O)NCc1cccs1	none (no result: DSG3 Ab inh)
CCc1cccc2c(SCC(=O)NCC3CCCO3)nc(-c3ccc(F)cc3)nc12 (stereo not drawn)	DSG3 Ab inh 78.2
Cc1[nH]c2ccccc2c1/C=N/Nc1ccccc1[N+](=O)[O-]	PREPL inhibitor 51
N#Cc1ccc(S(=O)(=O)NC2CC2)cc1	none (no result: DSG3 Ab inh)
Cc1ccc(S(=O)(=O)C2(C(=O)Nc3ccc(F)cc3)CC2)cc1	none
c1ccc(Cn2ccnc2C2OCCO2)cc1	none (no result: PREPL inhibitor, GRK2 inh, GASC-1 inh, VLA-4 inh)
CC(NS(=O)(=O)c1ccc(Br)s1)c1ccccc1 (stereo not drawn)	none (no result: GASC-1 inh)
Cc1coc2c(C)c3oc(=O)c(CCC(=O)NCCN4CCOCC4)c(C)c3cc12	none
COc1ccccc1N=c1scc(-c2ccc3c(c2)NC(=O)CO3)n1CC1CCCO1 (stereo not drawn)	none
COc1ccc([C@H]2/C=C\CN(C(=O)C3CC3)[C@@H](C)C(=O)N2Cc2ccc(F)cc2)cc1	none
CCOC(=O)Nc1ccc(OC(=O)Oc2ccc(NC(=O)OCC)cc2)cc1	DSG3 Ab inh 77.8 (no result: PREPL inhibitor, GRK2 inh, GASC-1 inh, VLA-4 inh)
Fc1ccc2nc(C3CCCCN3Cc3nc(CC4CC4)no3)[nH]c2c1 (stereo not drawn)	DSG3 Ab inh 2.2
O=C(O)C1Nc2c(cccc2C(F)(F)F)C2C=CCC12 (stereo not drawn)	GRK2 inh 75.0 (no result: PREPL inhibitor, DSG3 Ab inh)
COc1ccc(/C=N/NC(=S)NCC2CCCO2)cc1 (stereo not drawn)	none
CCc1ccc([C@@H]2CC=C(C(=O)O)[C@H](c3ccc(C)cc3)N2S(=O)(=O)c2ccc(C)cc2)cc1	none (no result: GASC-1 inh)
CC(=O)C(Sc1nc(N2CCOCC2)nc(N2CCOCC2)n1)C(=O)Nc1ccccc1 (stereo not drawn)	GASC-1 inh 70
COc1ccc(C(=O)CSc2nc(=O)n3ccc(C)cc3n2)cc1	DSG3 Ab inh 57 (no result: PREPL inhibitor, GRK2 inh, GASC-1 inh, VLA-4 inh)
COCCCN(C(=O)c1ccco1)c1nc(-c2ccc(OC)cc2)cs1	none
O=C(O)CCCCN1C(=O)/C(=C\c2ccc(OCc3ccccc3)c(OCc3ccccc3)c2)SC1=S	GRK2 inh 100
O=C(O)c1ccc(NC(=S)NC(=O)c2ccc(-c3ccc(Br)cc3)o2)cc1	none (no result: DSG3 Ab inh)
O=C(CCC(=O)NNC(=O)COc1ccc(Br)cc1)NCc1ccccc1	DSG3 Ab inh 1.9
O=C1NC(=S)SC1=C1CCCC1	none
CCOC(=O)Nc1sc(NS(=O)(=O)c2ccccc2)nc1C	none
CCN(CC)S(=O)(=O)c1ccc(Cl)c(NC(=O)COC(=O)/C=C/c2ccc(O)c(OC)c2)c1	GRK2 inh 100
CCCOc1ccc(OCCn2nc(C(=O)O)c3ccccc3c2=O)cc1	none
CCC(Oc1ccc(C)cc1)C(=O)Nc1ccccc1C(=O)N1CCOCC1 (stereo not drawn)	none
Cc1ccc(C)c(NC(=S)NC2CC3CCC(C2)N3Cc2ccco2)c1 (stereo not drawn)	DSG3 Ab inh 79.9
Cc1ccccc1OCC(=O)Nc1cnn(CCCC(=O)O)c1	none
COc1ccc(OC)c(C(=O)Nc2c(O)ccc3ccccc23)c1	none
O=C1c2ccccc2C(=O)N1CCc1csc(NNc2nc(CCN3C(=O)c4ccccc4C3=O)cs2)n1	DSG3 Ab inh 75.7 (no result: GASC-1 inh)
Fc1ccc(C2CCCCN2Cc2nc(CC3CC3)no2)cc1 (stereo not drawn)	none
CC(C)=C1SC(N2CCN(c3cccc(C(F)(F)F)c3)CC2)=NC1=O	DSG3 Ab inh 42
